Rows were chosen to be rich in hits. Some 2.3% of all compounds tested hit in one or more screens of this group.
M1 PAM parental – nonselective calcium activators in parental CHO-K1 cells, primary screen, counter-screen for M1 PAM project, cell-based, Fluo-8 calcium fluorescence, full deck, 1536-well; ATP EC20; 0% at ATP EC20, 100% at ATP max; activation, % at 3 µM; hit rate 0.02% among 360,000; AID 602247, 2012;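 active means activation above the run cutoff, the mean activation of all test compounds plus 3 SD, cut at about 40% in these data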;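 further: peak over basal fluorescence ratio in a 140 s read after ATP addition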
CHRM1 agonist – human M1 muscarinic receptor agonists, primary screen, Fluo-8 calcium fluorescence, CHO-K1 cells, HTS | Muscarinic acetylcholine receptor M1 (Homo sapiens), P11229 | CHO-K1 hM1, agonist mode; 0% DMSO, 100% acetylcholine EC100 | activation, % at 3 µM | hit rate 0.33% among 360,000 | AID 588814, 2011;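 active means activation above the run's mean compound activation plus 3 SD, cut at about 16% in these data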;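 further: peak over basal fluorescence ratio within a 140 s kinetic read after compound addition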
Target sequence (P11229 whole entry, looked up): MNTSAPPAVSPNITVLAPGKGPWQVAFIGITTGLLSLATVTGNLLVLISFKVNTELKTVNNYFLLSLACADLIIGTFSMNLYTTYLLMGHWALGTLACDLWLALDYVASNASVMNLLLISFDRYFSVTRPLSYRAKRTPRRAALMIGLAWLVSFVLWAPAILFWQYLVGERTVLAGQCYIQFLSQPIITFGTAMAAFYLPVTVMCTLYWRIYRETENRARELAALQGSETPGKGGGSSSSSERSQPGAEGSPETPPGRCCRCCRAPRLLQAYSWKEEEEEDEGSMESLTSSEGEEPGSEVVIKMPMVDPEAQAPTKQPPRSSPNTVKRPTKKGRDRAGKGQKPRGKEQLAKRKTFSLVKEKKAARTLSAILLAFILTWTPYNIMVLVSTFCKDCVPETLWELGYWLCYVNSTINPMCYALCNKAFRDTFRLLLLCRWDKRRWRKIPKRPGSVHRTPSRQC
M1 antag – human M1 muscarinic receptor antagonists, primary screen, CHO-K1 cells, Fluo-8 calcium fluorescence, 1536-well; hit rate 1.3% among 360,000; inhibition, % at 3 µM; CHO-K1 hM1, ACh EC80 antagonist;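 active means percent inhibition above its own plate's cutoff, namely the mean of that plate's compound wells plus 3 SD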;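 further: peak over basal fluorescence ratio during 140 s after agonist addition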
CHRM1 PAM – human M1 muscarinic receptor positive allosteric modulators, primary screen, CHO-K1 cells, Fluo-8 calcium fluorescence, 1536-well; Muscarinic acetylcholine receptor M1 (Homo sapiens), P11229; CHO-K1 hM1, ACh EC20; 0% = ACh EC20, 100% = maximal ACh; activation, % at 3 µM; hit rate 0.088% among 360,000; AID 588819, 2011; in the data active means activation above about 19%, passing the limit was not always enough
M1 ag parental – counter-screen for M1 agonists: effect in parental CHO-K1 cells. Fluo-8 calcium fluorescence; scaled to maximal ATP response, vehicle zero. activation, % at 3 µM. hit rate 0.48% among 360,000. AID 602248, 2012; in the data active means activation above about 15%;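 further: untransfected CHO-K1 host cells lacking M1 receptor as counterscreen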
CHO-K1 Ca antag – nonselective inhibitor or artifact in parental CHO-K1 cells. inhibition, % at 3 µM. ATP-induced calcium, Fluo-8 fluorescence. hit rate 0.6% among 360,000;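 active means inhibition above a per-plate cutoff, the plate's mean sample inhibition plus 3 SD, cut at about 24% in these data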
Large screens that a line does not name were inactive.

OCCN1CCN(c2ncnc3c2ncn3[C@H]2CN(Cc3cccnc3)C[C@@H](CO)O2)CC1	CHO-K1 Ca antag 27
COC(=O)c1c(C)[nH]c(C(=O)C(C)OC(=O)c2ccco2)c1C (centres undefined)	none
O=C(c1nn(Cc2ccccc2)c(=O)c2ccccc12)N1CCN(C/C=C/c2ccccc2)CC1	M1 antag 95
O=C1N(c2ccccc2)C[C@@H]2C[C@@H](c3cccs3)N3CCC[C@@]123	M1 antag 90
CC1CCCCC1NC(=O)CCN1C(=O)C2C3C=CC(C3)C2C1=O (centres undefined)	none
CC(=O)Nc1ccc(C(=O)OCC(=O)N(c2ccccc2)C2CCS(=O)(=O)C2)cc1 (centres undefined)	none
CCN(CC)c1ccc(C(=O)NNC(=O)CCNC(=O)c2ccccc2)cc1	none
COc1ccc(NS(=O)(=O)c2cc(C(=O)N3CCN(C/C=C/c4ccccc4)CC3)ccc2C)cc1	none
O=C(NC(=S)Nc1sc2c(c1C(=O)O)CCCC2)c1ccccc1	none
CCOC(=O)c1cn(Cc2ccccc2)c(C(=O)OC(C)(C)C)c1O	M1 ag parental 44.1
COc1ccc(NC2CCCN(C(=O)CCCn3cncn3)C2)cc1 (centres undefined)	M1 ag parental 17.6
CCOc1cccc(C(=O)N2CCCCC2c2cccnc2)c1 (centres undefined)	none
CCN(CC)C1=CC2=CC(=C(C#N)C#N)CCC2CC1 (centres undefined)	CHRM1 agonist 230, M1 antag 63, M1 ag parental 99, CHO-K1 Ca antag 67
CC(C)(C)c1ccc(NC(=O)Nc2ccc(F)cc2)cc1	M1 antag 48.6, M1 ag parental 16.4, CHO-K1 Ca antag 35.6
COC(=O)C1=C(C)NC(C)=C(C(=O)OC)C1c1ccccc1OCc1c(C)no[n+]1[O-]	CHRM1 PAM 22
CCN(CC)CCSc1nnc(Nc2ccccc2)n1-c1ccccc1	M1 antag 96
CC(C)c1ccc(OCC(O)CNC(C)c2ccccc2)cc1 (centres undefined)	M1 ag parental 21
COc1ccc(C(C)(NC(C)=O)c2nc(/C=C/c3ccccc3)cs2)cc1 (centres undefined)	CHO-K1 Ca antag 32
O=C(COC(=O)COc1ccc(Cl)cc1)Nc1cccnc1Cl	none
Cc1cc2c(NCCc3ccccc3)ncnc2s1	CHO-K1 Ca antag 24
CCN(CC(=O)Nc1ccc(NC(C)=O)cc1)C(=O)CN1C(=O)C2CCCCC2C1=O (centres undefined)	none
COc1ccc2c(c1)-c1c(sn(-c3ccc(OC)c(OC)c3)c1=S)C(C)(C)N2	M1 antag 27
COc1cccc(NC(=O)CCC2CCN(C(=O)Cc3cccc(F)c3)CC2)c1	none
O=S1(=O)CC(N2CCN(CCO)CC2)CN1C1CCCCC1 (centres undefined)	none
Cc1cc(C)nc(NN2C(=O)C=CC2=O)n1	none
CCOC(=O)N1CCN(C2OC(=O)c3ccccc32)CC1 (centres undefined)	CHRM1 agonist 25
Nc1nc(Nc2ccccc2F)nc(N2CCOCC2)c1[N+](=O)[O-]	M1 ag parental 18
Cc1no[n+]([O-])c1COc1cccc(/C=C2\N=C(c3ccccc3)OC2=O)c1	none
Nc1nc(Nc2ccccc2)nc(N2CCOCC2)c1[N+](=O)[O-]	none
COc1ccc(S(=O)(=O)NC2CCCC2)cc1C(N)=O	none
CCCCN1C(=O)/C(=C/C=C2\SCCN2C)SC1=S	M1 ag parental 16.0
CCCN(C(=O)CSc1nnc(-c2ccncc2)n1CCC)c1c(N)n(Cc2ccccc2)c(=O)[nH]c1=O	none
CC(=O)OCC(=O)C1(O)CCC2C3CC(C)C4=CC(=O)C=CC4(C)C3=CCC21C (centres undefined)	none
O=C(c1cc(COc2cccc(C(F)(F)F)c2)on1)N1CCC(c2ccccc2)CC1	none
CCOC(=O)C1CCCN(C(=O)CCCn2nnnc2CN2CCOCC2)C1 (centres undefined)	CHRM1 agonist 48.7
Oc1ccccc1N=N/C(=N/Nc1ccccc1O)c1ccccc1	none
Cc1cc(C)nc(NN2C(=O)/C(=C/c3ccccc3)SC2=S)n1	none
CCN1CCN(C(=O)CN2C(=O)COc3ccc(C)cc32)CC1	none
CCc1nc2ccc(C(=O)N(C)CCCN(C)C)cn2c1N(C)CCCc1ccccc1	M1 antag 31.7
C=CCN1C(=NC(=O)CCCC(=O)O)SC2CS(=O)(=O)CC21 (centres undefined)	CHO-K1 Ca antag 28
CN(C(=O)COC(=O)CCC1CCCCC1)c1c(N)n(Cc2ccccc2)c(=O)[nH]c1=O	none
COc1ccc(N(C(=O)CNC(=O)c2cccs2)C(C(=O)NCC2CCCO2)c2ccccc2)c(OC)c1 (centres undefined)	none
O=C(NCc1ccco1)c1ccccc1NS(=O)(=O)c1cccs1	M1 ag parental 19
O=C(O)c1cccc([N+](=O)[O-])c1C(=O)Nc1cccc2ccccc12	CHO-K1 Ca antag 24
C/C(=N\NC(=O)Cc1ccc(Cl)c(Cl)c1)c1cccnc1	CHO-K1 Ca antag 44
COc1ccc(NC(=O)COC(=O)C2COc3ccccc3O2)cc1OC (centres undefined)	none
CCOC(=O)N1CCC(NC(=O)c2cc(C(=O)Nc3ccc(S(=O)(=O)N4CCCCC4)cc3)ccc2CO)CC1	M1 ag parental 19.2
O=C(NNc1ccccc1Br)C(O)(c1cccc(C(F)(F)F)c1)c1cccc(C(F)(F)F)c1	M1 antag 36
O=C1OC(c2ccccc2)=N/C1=C/c1cccc(OC(=O)c2cccs2)c1	CHO-K1 Ca antag 42.8
Cc1nn(CCO)c2nc(-c3cccs3)cc(C(F)(F)F)c12	CHO-K1 Ca antag 24
CCCCCn1c(CN2CC(C)OC(C)C2)nc2c1c(=O)n(C)c(=O)n2C (centres undefined)	CHO-K1 Ca antag 24
Cc1onc(-c2c(Cl)cccc2Cl)c1C(=O)c1c[nH]c(C(=O)NCCCN2CCOCC2)c1	M1 antag 76.1
CCOc1ccc(OCC)c(Nc2cc(C)nc3nc(C)nn23)c1	CHO-K1 Ca antag 34
O=C1CN(c2ccccc2)C(=S)N1C(=O)c1ccc(Br)cc1	none
COc1ccc(NC(=O)CCCNC(=O)Cn2cnc3sc(C)c(C)c3c2=O)c(OC)c1	M1 antag 22.3
O=C(c1ccc(Br)o1)N1CCN(CCc2ccncc2)CC1	M1 antag 44
Nc1c(N(CCC2=CCCCC2)C(=O)COc2ccc(F)cc2Cl)c(=O)[nH]c(=O)n1Cc1ccccc1	none
CCOC(=O)C1CCCN(CCC(=O)Nc2cccc(C)c2)C1 (centres undefined)	CHRM1 agonist 43
